Values joined by “and” are separate entries in the source; they are usually repeats but may differ in a detail not shown here. Equal entries are not always repeated. The campaign covered roughly 430,000 compounds. About 2,600 (0.6%) were called active. No stated cut-off is given here; in the data, active means inhibition mostly above about 37% (no sharp cut-off); inactive means mostly below about 20%. For the sample, actives were picked, then their nearest neighbours and some compounds at random.

The experiment has as its system PriA–SSB C-terminal tail interaction (Klebsiella pneumoniae). The experiment in a line: inhibitors of Klebsiella pneumoniae PriA binding to SSB C-terminal tail, primary screen, biochemical, AlphaScreen (AID 1272365).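 Further: plate controls were negative control peptide for no effect and reference peptide for full effect.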 Conditions: AlphaScreen SSBct-PriA binding, biotinylated peptide; at 33 µM, stronger effect = higher value. (Bead proximity is the source of the signal in Alpha formats.)
As for `O=C(c1ccc(OC(F)(F)F)cc1)N1CC(S(=O)(=O)C2CCCCC2)C1`, the inhibition is -1% (inactive).
As to `CCn1nccc1C(=O)Nc1ccc(S(=O)(=O)NC23CC4CC(CC(C4)C2)C3)cc1`, the inhibition was -2.71% (inactive).
In the case of `COc1ccc(CCNC(=O)C(=O)Nc2ccc3c(c2)CCCN3C(=O)c2cccs2)cc1`, the inhibition is 1% (inactive).
With `O=S(=O)(Nc1ccc2[nH]ncc2c1)c1ccccc1Cl` the figure was 1.19% (inactive); with `O=S(=O)(Nc1ccc(Nc2ccc(-n3cccn3)nn2)cc1)c1ccccc1Cl`, 100% (active); with `Cc1nc2ccccc2c(=O)n1-c1ccc(F)c(NC(=O)c2ccccc2Cl)c1`, 3% (inactive).
Next, `COc1cc([N+](=O)[O-])cc(C=NNC(=O)c2ccc(C)nc2)c1O`: 79.7% (inactive).
Take `Cc1ccc2cc(CCNC(=O)c3c(-c4ccccc4Cl)noc3C)c(=O)[nH]c2c1`: the inhibition was 4.89% (inactive).
For `Cc1ccc(NC(=O)COC(=O)CCc2nc3ccccc3n2-c2ccccc2)c(C)c1`, the inhibition was 4.81% (inactive).
Next, `O=C(CSc1ncc(-c2cccc(Br)c2)o1)NCc1ccc2c(c1)OCO2`: -4% (inactive); `CCc1ccccc1NC(=O)Nc1ccc(Nc2cc(-n3cccn3)ncn2)cc1`: -23% (inactive); `CCN(c1ccc(NC(=O)COC(=O)CCc2nc3ccccc3n2-c2ccccc2)cc1)C(C)C`: 55.2% (active).
As to `CC(C)c1ccc(/C=C2\CC/C(=C\C=NN(C)C)C2=O)cc1`, the inhibition was 5.12% (inactive).
With `Cc1ccccc1OCC(=O)NCCCS(=O)(=O)N1CCc2ccccc2C1` the figure was -9% (inactive); with `O=c1c2cc(-c3cccs3)nn2cnn1Cc1nc(-c2ccc(OCc3ccccc3)cc2)no1`, -16% (inactive); with `CS(=O)(=O)Nc1c(Cl)c(Cl)c(Cl)c(Cl)c1Cl`, 3% (inactive).
Next, `COc1ccc2cc(C(=O)N(CCc3cccs3)C3CC3)[nH]c2c1`: -1% (inactive); `Cc1nn(-c2ccc(Nc3ccc(NC(=O)COc4ccccc4)cc3)nn2)c(C)c1C`: -7% (inactive).
With `COc1cc(Nc2ccc(NS(=O)(=O)c3ccccc3Cl)cc2)nc(C)n1` the figure was 5% (inactive); with `CCn1nccc1C(=O)Nc1ccc(-c2nc3ccccc3o2)cc1`, 83% (active); with `CCC(=O)Nc1ccc(-c2nc3ccccc3o2)cc1`, -11% (inactive).
For the molecule `COc1ccc(NC(=O)COC(=O)Cn2c(C)nc3ccccc32)cc1OC`, the inhibition is -8.33% (inactive).
Next, `CC(C)c1cc(=O)n(CC(=O)Nc2ccccc2C#N)cn1`: -2% (inactive).
Next, `Cc1cccc(NC(=O)Nc2ccc(Nc3ccc(-n4cccn4)nn3)cc2)c1C`: 66% (active) and 33% (inactive).
As to `NS(=O)(=O)c1ccc(CCNC(=O)C(=O)Nc2nc3ccccc3s2)cc1`, the inhibition is -20% (inactive).
Take `O[C@H](c1ccncc1)c1c(-c2ccccc2)[nH]c2ccccc12`: the inhibition is 2% (inactive).
Next, `Cc1cc(C)cc(NC(=O)N2CCN(c3ccc4nnc(C5CC5)n4n3)CC2)c1`: -16% (inactive).
Next, `Cc1onc(-c2ccccc2Cl)c1C(=O)NCCCS(=O)(=O)N1CCN(c2ccccn2)CC1`: -12% (inactive); `Cc1onc(-c2ccccc2Cl)c1C(=O)NCCn1ccc2ccccc21`: 5% (inactive) and 69.4% (active).

Broadly, the inhibition is the drop in the measured response relative to a control, in per cent.

The values above are taken from PubChem BioAssay AID1272365 (Small Molecule Screening Facility, UW Madison, 2018).
